Screens deposited in PubChem BioAssay by National Center for Advancing Translational Sciences (NCATS).
IMPase Li cell: cell-permeable IMPase inhibitors with lithium potentiation | Potency, µM (doses to about 59.4 µM), hits mostly inhibitors | hit rate 0.35% among 210,000 | CHO-M1 cells, IP1 TR-FRET (IP-One), carbachol + lithium; active = well fitted inhibition curve with a large enough effect; inconclusive = small, poorly fitted or top-dose-only effect; inactive = no such curve, though single readings can be large or run the other way;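 also: IP1 builds up when IMPase is blocked and the TR-FRET signal falls; nearly all actives have a fitted effect of over 50% in size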
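Steps: plate 2000 CHO-M1 cells per well and culture 16–30 h; add compound and lithium; incubate 30 min, 37C; add d2-IP1 tracer and Eu cryptate anti-IP1 antibody in lysis buffer; read after 10 min at room temperature.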
IMPase inh: IMPase inhibition in cells; 120,000 tested, under 10 active; CHO-M1 cells, IP1 accumulation, HTRF TR-FRET ratio; P97697; inhibition (IP1 accumulation), % at 46.1 µM; active = well fitted curve in the direction sought with a large enough effect in the signal ratio, not every such curve was filed as active; inconclusive = small, poorly fitted or top-dose-only effect, or a change in a side signal; inactive = no such curve, though single readings can be large or run the other way; the % refers to the signal ratio;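 also: cells stimulated with carbachol in lithium chloride buffer; higher means more IMPase inhibition seen as more IP1 and lower FRET ratio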
Target sequence (P97697 whole entry, looked up): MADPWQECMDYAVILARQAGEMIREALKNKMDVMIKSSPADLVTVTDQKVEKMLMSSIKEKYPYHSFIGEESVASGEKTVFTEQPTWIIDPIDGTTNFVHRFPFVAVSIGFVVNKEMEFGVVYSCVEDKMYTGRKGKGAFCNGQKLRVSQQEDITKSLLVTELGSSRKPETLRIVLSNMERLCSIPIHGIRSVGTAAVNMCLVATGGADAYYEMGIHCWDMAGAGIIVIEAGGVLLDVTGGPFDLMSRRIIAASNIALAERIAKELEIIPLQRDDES
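Measured: the HTRF emission ratio (665/620 nm) plus the 620 nm donor channel, each fitted to the Hill equation to give AC50. Cells were CHO-M1 given compounds up to 46 uM and a 30 min carbachol stimulation at 37C.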
Hits are given with their value; i = inactive; ? = inconclusive; nt = no result given. An excerpt weighted towards active compounds, which were near 0.36% of everything screened.

SMILES | IMPase Li cell | IMPase inh
COc1ccc(-c2nnc(SCC(=O)N3CCN(c4ccccc4)CC3)o2)cc1OC | i | nt
c1ccc(CSc2ncccn2)cc1 | i | i
COc1cc(NC(=O)c2cc(-c3cccnc3)nc3ccc(Br)cc23)cc(OC)c1 | i | nt
COc1ccc(-c2cc(C(=O)O)c3ccccc3n2)c(OC)c1 | i | i
COc1ccc(C(=O)Nc2ccc(N3CCN(c4ccc(OC)cc4)CC3)c(C#N)c2)cc1 | 1.8µM | ?
CC(=O)C1=C(O)C(=O)N(c2ccc(Br)cn2)C1c1ccccc1F (centres undefined) | 11µM | i
COc1ccc(N2CCN(S(=O)(=O)c3ccc(Cl)c(C(F)(F)F)c3)CC2)cc1 | i | i
CCn1c2ccccc2c2nnc(SCC(=O)Nc3c(C)n(C)n(-c4ccccc4)c3=O)nc21 | i | i
COCCCN1C(=O)C(O)=C(C(=O)c2ccc(C)o2)C1c1cccc(Br)c1 (centres undefined) | 10µM | ?
O=C(/C=C/c1c(C(=O)O)[nH]c2cc(Cl)cc(Cl)c12)Nc1ccccc1 | i | nt
CCOC(=O)c1cnc2ccc(C(=O)OC)cc2c1Nc1cccc(C(=O)O)c1 | i | nt
O=C(c1ccc(F)cc1)N1CCN(c2ncccn2)CC1 | i | i
CCCCC[C@H](O)/C=C/C=C\C=C\C=C\[C@@H](O)[C@@H](O)CCCC(=O)O | i | nt
N#Cc1ccc(Oc2ccc(-c3cnc4ccccc4n3)cc2)cc1C#N | 2.8µM | i
Brc1ccc(C2=N[C@@H](Cc3ccccc3)CO2)cc1 | i | nt
COc1ccc2cc(-c3cc(C(=O)O)c4ccccc4n3)ccc2c1 | 10µM | i
Cc1ccc(C2C(C#N)=C(N)SC(N)=C2C#N)c(C)c1 | 7.9µM | i
COc1cccc([C@@H]2Oc3ccc(OC)cc3C[C@H]2OC(=O)NS(=O)(=O)c2ccc(F)cc2)c1 | i | nt
COCCCN1C(=O)C(O)=C(C(=O)c2ccco2)C1c1ccccc1 (centres undefined) | 7.9µM | ?
O=C(CCC1N=C2c3ccccc3N=C(SCC(=O)Nc3cccc(Cl)c3)N2C1=O)NCc1ccco1 (centres undefined) | nt | i
COc1cc(C2C(C(C)=O)=C(O)C(=O)N2c2ccc(Br)cn2)ccc1O (centres undefined) | i | i
Cc1ccc(-c2nnc(SCC(=O)N3CCN(c4ccccc4)CC3)o2)cc1 | 11µM | i
N#Cc1cc2c(OCC(O)CN3CCN(C(c4ccccc4)c4ccccc4)CC3)cccc2[nH]1 (centres undefined) | i | nt
CCOC(=O)c1cnc2ccccc2c1Nc1cccc(C(=O)O)c1 | 7.9µM | nt
CCCCCCCCCCCCCCCCOCC(CO)OC (centres undefined) | i | nt
SMILES | IMPase Li cell | IMPase inh
N#CC1=C(N)SC(N)=C(C#N)C1c1ccnc2ccccc12 | i | i
CCCCC[C@H](O)/C=C/C=C\C=C\[C@@H](O)C/C=C\CCCC(=O)O | i | nt
CCCCC1=CC2=C(c3ccco3)C(=O)C(C)(OC(=O)c3cccs3)C(=O)C2=CO1 (centres undefined) | i | nt
Cc1c(C(=O)N2CCCC(C)C2)sc2ncnc(N3CCCCC3C)c12 (centres undefined) | i | nt
Cc1cccc(NC(=O)c2sc3nc(-c4ccc(F)cc4)cn3c2C)n1 | 14µM | i
CCCCn1c(NS(=O)(=O)c2ccccc2)c(S(=O)(=O)c2ccc(C)cc2)c2nc3ccccc3nc21 | i | ?
C=C(Nc1ccc(OCC)cc1)Nc1ccc(OCC)cc1 | i | nt
COCCNC(=O)c1cc(-c2cccnc2)nc2ccc(Br)cc12 | 11µM | i
CC(N)=NCCCC[C@H](N)C(=O)O | i | i
Cc1cccc(NC(=O)c2sc3nc(-c4ccccc4)cn3c2C)n1 | i | i
CCC(=O)Nc1c(S(=O)(=O)c2ccccc2)c2nc3ccccc3nc2n1C(C)c1ccccc1 (centres undefined) | i | nt
COc1cc(NS(=O)(=O)c2ccc(NC(=O)COc3ccc(Cl)cc3Cl)cc2)nc(OC)n1 | nt | i
O=C(c1ccc2c(c1)[nH]c(=S)n1c3ccccc3nc21)N1CCN(c2ncccn2)CC1 | 7.1µM | i
N#Cc1ccc(Oc2ccc(-c3nc4ccccc4nc3-c3ccccc3)cc2)cc1C#N | i | i
COC(=O)C1=CO[C@@H](O[C@H]2OC(CO)C(O)C(O)C2O)C2C1CC(O)C2C (some centres undefined) | i | nt
Cc1c(C(=O)O)sc2ncnc(N3CCCCC3C)c12 (centres undefined) | 5.6µM | ?
COCc1cc(C2C(C(=O)c3ccco3)=C(O)C(=O)N2CCOCCO)ccc1O (centres undefined) | i | i
Cc1cccc(Sc2c([N+](=O)[O-])ncn2C)c1 | 7.9µM | i
CC1CN(S(=O)(=O)c2ccc(Cl)c(C(F)(F)F)c2)CC(C)O1 (centres undefined) | 10µM | i
Cc1ccc(C2C(C(=O)c3ccco3)=C(O)C(=O)N2c2nnc(C)s2)cc1 (centres undefined) | 10µM | ?
N#Cc1c(Cl)nc(SCc2ccccc2)nc1-c1ccccc1 | 2.5µM | ?
CCOC(=O)c1cc(C(=O)OCC)c2cc(Br)ccc2n1 | 10µM | ?
O=C(NCCN1CCN(c2ccccc2)CC1)c1ccc2c(c1)[nH]c(=S)n1c3ccccc3nc21 | 10µM | nt
O=C(/C=C\c1ccc(O)cc1)c1ccc(O)cc1O | nt | i
CCOC(=O)c1c(C)n(-c2ccccc2)c2ccc(OC(=O)c3ccccc3)cc12 | nt | i
SMILES | IMPase Li cell | IMPase inh
COc1cc(OC)cc(-c2sc3ccccc3c(=O)c2I)c1 | i | nt
CCCCOC(=O)c1cc(C)nc2ccc(Br)cc12 | i | i
CCCCCCCCCCCCCCCC(=O)C1=C(O)C(CO)OC1=O (centres undefined) | i | nt
O=C(NCCN1CCN(c2ccccc2)CC1)c1cccn2c(=O)c3ccccc3nc12 | nt | i
O=S(=O)(CCC(F)=C(F)F)c1nnnn1C1CCCCC1 | i | nt
CCn1c2ccccc2c2nnc(SCC(=O)Nc3cc(C)on3)nc21 | 11µM | ?
COC(=O)c1sc(N2C(=O)C(O)=C(C(=O)c3ccc(C)o3)C2c2ccc(F)cc2)nc1C (centres undefined) | 7.9µM | ?
Cc1ccc[n+](C2C(c3ccc([N+](=O)[O-])cc3)C(C#N)=C([S-])NC2(O)C2CC2)c1 (centres undefined) | i | nt
N#CC(=C=[N-])C1=C(C#N)C(c2ccccc2F)C([n+]2ccccc2)C(O)(C2CC2)N1 (centres undefined) | 13µM | ?
CO[C@@H]1/C=C\O[C@]2(C)Oc3c(C)c(O)c4c(O)c(cc(O)c4c3C2=O)NC(=O)/C(C)=C\C=C/[C@H](C)[C@@H](O)[C@H](C)[C@H](O)C(C)[C@H](OC(C)=O)[C@@H]1C (some centres undefined) | i | nt
O=c1c(-c2ccc(F)cc2)nc2cnc(Oc3ccccc3)nc2n1Cc1cccs1 | i | nt
COc1ccc(C2C(C(=O)c3cccs3)=C(O)C(=O)N2c2nnc(C)s2)cc1OC (centres undefined) | i | i
CCCCn1c(NC(=O)c2ccc(Br)o2)c(S(=O)(=O)c2ccccc2)c2nc3ccccc3nc21 | 10µM | ?
Cc1cccnc1Sc1c([N+](=O)[O-])ncn1C | i | i
CCCCCn1c(NC(=O)c2ccco2)c(S(=O)(=O)c2ccc(C)cc2)c2nc3ccccc3nc21 | 11µM | ?
N#CCCCS(=O)(=O)c1nnnn1-c1ccc(F)cc1Br | i | nt
COc1ccc(N2CCN(c3ccc(NC(=O)C4CCCCC4)cc3C#N)CC2)cc1 | ? | i
